Laboratory results reported in ChEMBL document CHEMBL3988442, “University of Dundee, Small-Polar-MMV Screening Library” (2021).
About 13,000 (27%) of roughly 48,000 compounds showed an effect of 50% or more. This is one part of the list.

What follows are compounds tested on Wolbachia pipientis (assay: Anti-Wolbachia Cell-Based Screen). Settings: 5 µM.
Assay type: functional
Set-up: scale not given: in the data most compounds retested in dose-response had high values

In order of falling “Percent Effect” value:
1. O[C@H]1CN(Cc2c[nH]nc2-c2ccccc2)CC[C@@]12CCCO2  151.3%
2. Cc1ccc(CN2CCOCC2c2[nH]ncc2C)cn1 (stereo not given)  135.2%
3. Cc1cn[nH]c1C1COCCN1Cc1cscn1 (stereo not given)  126.8%
4. O[C@H]1CN(Cc2ccnc(N3CCCC3)n2)CC[C@@]12CCCO2  120.1%
5. CS(=O)(=O)NC[C@@H]1OC[C@H]2CN(Cc3ccccc3)CC[C@H]21.O=C(O)C(F)(F)F  107.1%
6. Cc1cn[nH]c1C1CCCN1Cc1ccc(F)c(F)c1 (stereo not given)  102.9%
7. O=C(c1cncs1)N1CCOCC(Cc2ccncn2)C1 (stereo not given)  102.2%
8. CS(=O)(=O)NC[C@H]1OC[C@@H]2CCN(CCc3ccccc3)C[C@@H]21.O=C(O)C(F)(F)F  101.5%
9. CN(C)CC(=O)N1CCOCC(Cc2ccccn2)C1 (stereo not given)  100.7%
10. Cc1cccc(CN2CC[C@@H]3[C@@H](CO[C@H]3CNc3ncccn3)C2)n1.O=C(O)C(F)(F)F.O=C(O)C(F)(F)F.O=C(O)C(F)(F)F  100.3%
11. Cn1nc(Cl)cc1C(=O)N1CCC(C(=O)c2nc3ccccc3s2)CC1  97.43%
12. CS(=O)(=O)NC[C@H]1OC[C@H]2CN(CCc3ccccc3)CC[C@H]21.O=C(O)C(F)(F)F  87.13%
13. Cn1nc2c(cc1=O)CN(c1nc3ccccc3s1)CC2  9.519%
14. CCc1cc(=O)[nH]c2nnc(SCC(=O)NC(C)C)n12  9.216%
15. OC1CCCOC12CCN(c1ncccn1)CC2 (stereo not given)  8.98%
16. Cc1ccc(CN2CCCN(Cc3cscn3)CC2)cc1  8.803%
17. COc1nc(C)c(C(=O)N(C)Cc2nc(-c3ccccn3)no2)s1  6.707%
18. O=C(Cc1ccc(O)c(F)c1)N1CCC2(CCNCC2)CC1  3.875%
19. Cc1sc2nc(C(F)(F)F)nc(N3CCCN(C)CC3)c2c1C  3.641%
20. COc1ccc(CN2CC[C@H]3[C@H](CO[C@H]3CNC(=O)N(C)C)C2)cc1.O=C(O)C(F)(F)F  1.388%
21. Cc1cnc(CN(Cc2ccc(C#N)cc2F)C2CCN(C)C2)o1 (stereo not given)  0.7186%
22. CN(C)C(=O)NC[C@@H]1OC[C@H]2CN(Cc3cccc(F)c3)CC[C@H]21.O=C(O)C(F)(F)F  -1.144%
23. COc1ccc(CN2CC[C@H]3CO[C@H](CNC(=O)N(C)C)[C@H]3C2)cc1.O=C(O)C(F)(F)F  -1.403%
24. Cc1cccc(-c2nnn3c2COC(CNS(=O)(=O)C2CC2)C3)c1 (stereo not given)  -1.824%
25. CC(=O)N(C)C1CCCc2nc(C)sc21 (stereo not given)  -2.267%
26. COc1cccc(CC(=O)N2CCC(O)(C(F)(F)F)C2)c1 (stereo not given)  -3.145%
27. Cc1ccc(CN2CCN(c3cc(NCCO)ncn3)CC2CCO)o1 (stereo not given)  -3.553%
28. CCCN1CC[C@@H]2[C@@H](CO[C@H]2CNC(=O)c2nccn2C)C1.O=C(O)C(F)(F)F  -3.77%
29. CN1CCN(CCCN(C)S(=O)(=O)C2CCCCC2)CC1  -3.997%
30. CCOCCn1nc(C)cc1C(=O)N1CCOCC(CO)C1 (stereo not given)  -4.092%
31. C[C@H]1C[C@H]2CN(C(=O)C3=CCCC3)CC[C@H]2O1  -4.42%
32. CS(=O)(=O)NC[C@@H]1OC[C@H]2CN(C(=O)c3ccccc3)CC[C@H]21  -5.092%
33. Cc1cccc(CN2CC[C@H]3CO[C@H](CNC(=O)N(C)C)[C@H]3C2)c1.O=C(O)C(F)(F)F  -5.522%
34. Cn1nc(CNC(=O)c2nc3ccccc3s2)c2c1CCOC2  -7.604%
35. COc1cc(OC)nc(N2CCC3(CC2)OCCCC3O)n1 (stereo not given)  -8.22%
36. CC(C)S(=O)(=O)NCC1CCCN(C(=O)c2ccc3c(c2)OCCO3)C1 (stereo not given)  -10.13%
37. CS(=O)(=O)NCCCSCc1cccc2cccnc12  -10.2%
38. CS(=O)(=O)NC[C@@H]1OC[C@H]2CN(C(=O)c3ccccn3)CC[C@H]21.O=C(O)C(F)(F)F  -10.63%
39. Cc1ccc(-c2c[nH]c([C@@H]3COCCN3Cc3cccnc3)n2)cc1  -11%
40. CCn1c(CN(C)C)nnc1C1CCN(c2ccnc(C)c2)CC1  -12.28%
41. OC1CCCOC12CCN(Cc1nnc(-c3cccnc3)o1)CC2 (stereo not given)  -12.47%
42. CCOC(=O)N1CCN(c2nc(NCCO)c3ccccc3n2)CC1  -13.13%
43. CC(C)(C)c1coc([C@@H]2COCCN2Cc2cnc3ccccc3c2)n1  -14.41%
44. CCC(CO)NC(=O)Cc1ccc(NC(=O)CC2=CCCCC2)cc1 (stereo not given)  -16.18%
45. F[C@@H]1CN(CC2CCCCC2)C[C@@H]1OCc1nc2ccccc2o1  -16.46%
46. Cc1cc(C)n(CC2CCCN2Cc2cscn2)n1 (stereo not given)  -19.73%
47. CS(=O)(=O)NC[C@H]1OC[C@@H]2CCN(Cc3ccc(F)cc3)C[C@@H]21.O=C(O)C(F)(F)F  -22.2%
48. CCN1CC2(CCN(CC3COCCO3)CC2)OC1=O (stereo not given)  -23.81%
49. CCOC(=O)C1CCCN(Cc2c[nH]nc2-c2cc3ccccc3o2)C1 (stereo not given)  -24.88%
50. Cc1ccc(C(CNCc2ncc[nH]2)N2CCOCC2)s1 (stereo not given)  -41.63%
